# According to the supplement of paper PMC8975748:
# Counter-ions that a name gives are not always drawn.
# Test system: Saccharomyces cerevisiae BY4741 SeMeCo community
# Experiment: z-score of prototroph abundance vs DMSO median; higher = larger share of this subpopulation than in DMSO controls
# Details: 10 µM; 24 h; SM minimal medium; subpopulation (auxotrophy): Prototroph
# Procedure: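 Fluorescent four-plasmid SeMeCo (self-establishing metabolically cooperating S. cerevisiae BY4741 community; plasmids pH-mRuby2, pL-mWasabi, pU-eCFP, pM-TagRFP657) was grown 24 h in minimal SM medium with each Selleck FDA-approved drug at 10 µM in 384-well plates. Cells were fixed and imaged by high-content confocal microscopy. For each auxotrophic subpopulation (and the prototroph), a z-score gives the deviation from the DMSO vehicle-control population median.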
row,Structure (SMILES),z-score of prototroph abundance
1,C[N+]1(C)CCC(OC(=O)C(O)(c2ccccc2)C2CCCC2)C1 (stereo not given) [Glycopyrrolate],-0.59
2,CCCN1CCCC[C@H]1C(=O)Nc1c(C)cccc1C [Ropivacaine HCl],-0.38
3,C#C[C@]1(O)CC[C@H]2[C@@H]3CCc4cc(O)ccc4[C@H]3CC[C@@]21C [Ethinyl Estradiol],1.23
4,CO/N=C(/C(=O)N[C@@H]1C(=O)N2C(C(=O)OCOC(=O)C(C)(C)C)=C(C)CS[C@H]12)c1csc(N)n1 [Cefetamet pivoxil hydrochloride],-1.5
5,CC(=O)OCC[N+](C)(C)C [Acetylcholine iodide],1.05
6,CC1(C)S[C@@H]2[C@H](NC(=O)[C@H](N)c3ccccc3)C(=O)N2[C@H]1C(=O)O [Ampicillin Trihydrate],0.28
7,Oc1c(Cl)cc(Cl)cc1Sc1cc(Cl)cc(Cl)c1O [Bithionol],-1.81
8,COc1cccc2c1C(=O)c1c(O)c3c(c(O)c1C2=O)CC(O)(C(=O)CO)CC3OC1CC(N)C(O)C(C)O1 (stereo not given) [Doxorubicin (Adriamycin) HCl],-3.54
9,CC1(C)CC[C@]2(C(=O)O)CC[C@]3(C)C(=CC[C@@H]4[C@@]5(C)CC[C@H](O)C(C)(C)[C@@H]5CC[C@]43C)[C@@H]2C1 [Oleanolic Acid],-0.29
10,Clc1ccccc1C(c1ccccc1)(c1ccccc1)n1ccnc1 [Clotrimazole],-9.07
11,Cc1nnc(SCC2=C(C(=O)O)N3C(=O)[C@@H](NC(=O)Cn4cc(Cl)c(=O)c(Cl)c4)[C@H]3SC2)s1 [Cefazedone],0.73
12,CC[C@@]1(O)C(=O)OCc2c1cc1n(c2=O)Cc2cc3c(CN(C)C)c(O)ccc3nc2-1 [Topotecan HCl],1.13
13,CCn1cc(C(=O)O)c(=O)c2cc(F)c(N3CCNCC3)nc21 [Enoxacin],0.22
14,O=C(C1CCCCC1)N1CC(=O)N2CCc3ccccc3C2C1 (stereo not given) [Praziquantel],-0.09
15,CO/N=C(\C(=O)N[C@@H]1C(=O)N2C(C(=O)O)=C(COC(N)=O)CS[C@H]12)c1ccco1 [Cefuroxime sodium],0.23
16,COc1ccc2c3c1O[C@H]1C[C@@H](O)C=C[C@@]31CCN(C)C2 [Galanthamine HBr],-0.57
17,COc1cc2c(cc1OC)[C@@H]1Cc3ccc(OC)c(OC)c3CN1CC2 [Rotundine],-0.12
18,Cc1ccccc1C(OCCN(C)C)c1ccccc1 (stereo not given) [Orphenadrine Citrate],0.04
19,CO/N=C(\C(=O)N[C@@H]1C(=O)N2C(C(=O)O)=C(CSc3nc(C)c(CC(=O)O)s3)CS[C@H]12)c1csc(N)n1 [Cefodizime Sodium],0.26
20,COc1c(N2C[C@@H]3CCCN[C@@H]3C2)c(F)cc2c(=O)c(C(=O)O)cn(C3CC3)c12 [Moxifloxacin HCl],-0.74

row,Structure (SMILES),z-score of prototroph abundance
1,CN(C)CCc1c[nH]c2ccc(CS(=O)(=O)N3CCCC3)cc12 [Almotriptan Malate],0.66
2,COCCCOc1ccnc(C[S+]([O-])c2nc3ccccc3[nH]2)c1C (stereo not given) [Rabeprazole],-0.81
3,C=C1CCC2C(C)(CO)C(O)CCC2(C)C1CC=C1C=COC1=O (stereo not given) [Dehydroandrographolide],-0.69
4,CC[C@H]1OC(=O)[C@H](C)[C@@H](O[C@H]2C[C@@](C)(OC)[C@@H](O)[C@H](C)O2)[C@H](C)[C@@H](O[C@@H]2O[C@H](C)C[C@H](N(C)C)[C@H]2O)[C@](C)(O)C[C@@H](C)CN[C@H](C)[C@@H](O)[C@]1(C)O [Azathramycin],0.12
5,CCOC(=O)C1=C[C@]2(CC)CCCN3CCc4c(n1c1ccccc41)[C@@H]32 [Vinpocetine],-0.9
6,C=C1CCN([C@H](C)[C@](O)(Cn2cncn2)c2ccc(F)cc2F)CC1 [Efinaconazole],-9.55
7,CC(=O)NO [Acetohydroxamic acid],-0.09
8,"CO[C@H]1C[C@@H]2CC[C@@H](C)[C@@](O)(O2)C(=O)C(=O)N2CCCC[C@H]2C(=O)O[C@H]([C@H](C)C[C@@H]2CC[C@@H](OP(C)(C)=O)[C@H](OC)C2)CC(=O)[C@H](C)/C=C(\C)[C@@H](O)[C@@H](OC)C(=O)[C@H](C)C[C@H](C)/C=C/C=C/C=C/1C [Ridaforolimus (Deforolimus, MK-8669)]",-18.3
9,O=C(CCCN1CCC(O)(c2ccc(Cl)cc2)CC1)c1ccc(F)cc1 [Haloperidol],0.57
10,CC1CCc2c(N3CCC(O)CC3)c(F)cc3c(=O)c(C(=O)O)cn1c23 (stereo not given) [Nadifloxacin],-0.14
11,N[C@@H](CCC(=O)O)C(=O)O [(S)-Glutamic acid],0.18
12,CN(C)CCC[C@@]1(c2ccc(F)cc2)OCc2cc(C#N)ccc21 [Escitalopram Oxalate],1.15
13,CCCCCOc1ccc(-c2ccc(-c3ccc(C(=O)N[C@H]4C[C@@H](O)[C@@H](O)NC(=O)[C@@H]5[C@@H](O)[C@@H](C)CN5C(=O)[C@H]([C@@H](C)O)NC(=O)[C@H]([C@H](O)[C@@H](O)c5ccc(O)cc5)NC(=O)[C@@H]5C[C@@H](O)CN5C(=O)[C@H]([C@@H](C)O)NC4=O)cc3)cc2)cc1,-14.8
14,Clc1ccc(COC(Cn2ccnc2)c2ccc(Cl)cc2Cl)cc1 (stereo not given) [Econazole nitrate],-8.44
15,O=C1OC(CN2CCOCC2)CN1/N=C/c1ccc([N+](=O)[O-])o1 (stereo not given) [Furaltadone HCl],0.34
16,CC(C)N1CCN(c2ccc(OCC3COC(Cn4cncn4)(c4ccc(Cl)cc4Cl)O3)cc2)CC1 (stereo not given) [Terconazole],1.34
17,O=C(O)CCC(=O)c1ccc(-c2ccccc2)cc1 [Fenbufen],-0.31
18,CCc1c2c(nc3ccc(OC(=O)N4CCC(N5CCCCC5)CC4)cc13)-c1cc3c(c(=O)n1C2)COC(=O)[C@]3(O)CC [Irinotecan HCl Trihydrate],-0.17
19,CSc1nc2cc(Cl)c(Oc3cccc(Cl)c3Cl)cc2[nH]1 [Triclabendazole],1.8
20,COc1cccc2c1C(=O)c1c(O)c3c(c(O)c1C2=O)C[C@@](O)(C(=O)CO)C[C@@H]3O[C@H]1C[C@H](N)[C@H](O[C@@H]2CCCCO2)[C@H](C)O1 [Pirarubicin],2.14
